SMILES strings stand for the structures. About 83,000 compounds went through this panel and 20% of them were active in at least one assay; those are over-represented in the sample as a whole.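 Interpretation: 100, growth as untreated; towards 0, rising growth inhibition; 0, no net growth; 0 to -100, cell death. Compounds scoring below 10 were considered active.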 The source made the active and inactive calls.

The assay deals with MDA-MB-468 breast. Nature of the assay: NCI-60 one-dose screen, 48 h (100 = growth as untreated, 0 = no growth, -100 = all killed). As to conditions: 10 µM unless noted.
Consider `N/C(=N\OC(=O)CSc1nc2ccccc2s1)c1ccc(Cl)cc1`, for which the growth was 100% (inactive).
As for `Nc1cc(-c2c[nH]c3ccccc23)nc2cc(-c3c[nH]c4ccccc34)nn12`, the figure is 52.1% (inactive).
As for `C=CCn1c(SCC(=O)Nc2ccc(C(=O)/C=C/c3ccccc3)cc2)nnc1-c1ccc(OC)c(OC)c1`, the figure is 59.5% (inactive).
`CC1=C(C(=O)Nc2ccc(F)cc2)C(c2ccc(Cl)cc2)C2=C(CC(C)(C)CC2=O)N1` (stereo not given): the growth is 89.4% (inactive).
As for `COc1ccc(CCNc2nc3c(c(=O)n(Cc4ccc(Br)cc4)c(=O)n3C)n2C)cc1OC`, the growth is 109% (inactive).
Turning to `COc1ccc(C2CC(c3cccc(OCCCCOc4cccc(C5=NN(C(C)=O)C(c6ccc(OC)cc6)C5)c4)c3)=NN2C(C)=O)cc1` (stereo not given), the growth is 23.7% (inactive).
In the case of `C[n+]1c2ccccc2nc2c(N)cc(N)cc21` it was -5.14% (active); in that of `O=C(CCCCCCSc1nc(-c2ccccc2)cc(-c2ccccc2)n1)NO`, 43.2% (inactive); in that of `CCCCCCCCCCCC(=O)NCCC[N+](C)(C)CC(=O)[O-]`, 86.9% (inactive).
In the case of `COc1cccc(/C=C/C(=O)c2sc(Nc3ccc(O)cc3)nc2C)c1` it was 97.2% (inactive); in that of `Cn1nc(C(F)(F)F)cc1-c1c[nH]c(OCc2ccc(Cl)cc2)c(-c2ccc(Cl)c(C(F)(F)F)c2)c1=O`, -17.1% (active).
In the case of `Cc1ccc(-c2cc(-c3nnc(SCC(=O)c4ccccc4)o3)c3ccccc3n2)cc1` it was 115% (inactive); in that of `O=C(O)c1ccc2c(c1Sc1ccccc1)C(=O)c1ccccc1C2=O`, 97.9% (inactive); in that of `NC(=O)NCCCC(N)C(=O)O` (stereo not given), 107% (inactive).
Regarding `C/C(=N\Nc1nc(C)cs1)c1cc2ccccc2o1`, the growth was 82.6% (inactive).
In the case of `O=C1Nc2ccccc2/C1=C/c1cccn1CCCCCCn1c2ccccc2c(=O)c2ccccc21` it was 8.47% (active); in that of `N#CSc1c[nH]c2cccc(/C=C/C(=O)/C=C(/C=C/c3cccc4[nH]cc(SC#N)c34)OB(F)F)c12`, -32% (active).
In the case of `C=C[C@]1(C)C=C2C(=O)[C@@]3(O)OC(=O)[C@@]4(CCCC(C)(C)[C@H]34)[C@@]2(O)CC1` it was -84.4% (active); in that of `O=c1c(-c2nc3ccccc3[nH]2)cc2ccccc2n1Cc1cn(Cc2ccc(F)cc2)nn1`, 4.78% (active); in that of `O=C1/C(=C/c2ccc(F)cc2)COc2ccc(O)c(O)c21`, -2.42% (active).
As for `O=C(CCc1nnc(SCc2ccccc2)s1)c1nc2ccccc2[nH]1`, the figure is 103% (inactive); as for `CCCCNC1=C(OCC)C(=O)c2ccccc2C1=O`, 56.3% (inactive).
Take `CCCCCCOC(=O)CC1=C(C)/C(=C/c2[nH]c(-c3ccc[nH]3)cc2OC)N=C1C`: the growth is -59.7% (active).
In the case of `C=C1[C@@H](O)C[C@H]2C(C)(C)C[C@H](Cl)C[C@]2(C)[C@H]1C[C@H](O)[C@H]1CC(=O)NC1=O` it was -47.5% (active).
In the case of `COc1ccc(-c2nc(N/N=C/c3cccc(Br)c3)nc(N3CCOCC3)c2C#N)cc1` it was 73.4% (inactive); in that of `CC(C)=CCCC(C)c1ccc(C)c2c1OCN(CCCCCO)C2` (stereo not given), 90% (inactive).
`CCNc1nnnn1CC`: the growth was 101% (inactive).
In the case of `COc1cccc(CNc2c3ccccc3nc3ccccc23)c1OC` it was 1.08% (active).
In the case of `COc1cc2c3c(n(C4CCNCC4)c(=O)c2cc1OC)-c1cc2c(cc1C3=O)OCO2` it was -81% (active); in that of `COc1cc(CNc2ccccc2C(=O)N2CCN(C(=O)c3cc(-c4cc(OC)c(OC)c(OC)c4)n4nc(-c5ccccc5)cc4n3)CC2)cc(OC)c1OC`, 23.1% (inactive).
As for `CN(C)c1ccc(N=Nc2ccc3ccccc3c2)cc1`, the figure is 5.06% (active); as for `O=C(NCCCN1CCN(CCCNC(=O)C2CCCCC2)CC1)C1CCCCC1`, 110% (inactive); as for `CCCCCCCCC(=O)OCCCC(CCC(CCC1CCCO1)OC(=O)CCCCCCCC)OC(=O)CCCCCCCC` (stereo not given), 111% (inactive).
Turning to `CN(C)CCCOc1ccc(NC2=C(Cl)C(=O)C(Nc3ccc(OCCCN(C)C)cc3)=C(Cl)C2=O)cc1`, the growth is -57.2% (active).
In the case of `CC(=O)C1=C(C)NC(NN)=NC1c1cccc(Cl)c1` (stereo not given) it was 105% (inactive); in that of `O=C(O)c1ccc(-n2c(=O)c3ccccc3c3ccccc3c2=O)cc1`, 105% (inactive); in that of `Cn1cc(-c2csc(-c3cn(CCCN4CCCCC4)c4ccccc34)n2)c2cccnc21`, 99.8% (inactive).
As for `CC(=O)Nc1cccc(-n2cnc3cc(-c4ccc(O)cc4)ccc32)c1`, the figure is -0.935% (active); as for `CCc1c(C)c2cc(-n3c(-c4ccc(OC)cc4)csc3=N)c(O)c(C)c2oc1=O`, 17% (inactive).
In the case of `NC(CC(N)C(=O)O)C(=O)O` (stereo not given) it was 90.5% (inactive).

Source of the values: PubChem BioAssay (NCI).
